The source made the active and inactive calls.

Composite z-score and z-score data for 5 molecules are collected here from PubChem BioAssay.

Test [1] in a line: small molecules captured by biotinylated probe aFSTL3 – biochemical, small-molecule microarray, fluorescence 635/667, stem cell growth factor project, primary screen (AID 1064).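 Note: measures binding of the biotinylated anti-FSTL3 antibody to printed compounds.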 Conditions: higher = more signal.
Test [2] can be described thus: binders from COS7 lysate, DM2A8 probe, primary screen, torsin A project, cell lysate, small-molecule microarray, fluorescence 635/667 (AID 1065). Conditions: higher = more signal, COS7 lysate expressing mutant human TOR1A.
Test [3] in a line: small molecules captured by biotinylated probe aFGF2 – biochemical, small-molecule microarray, fluorescence 635/667, stem cell growth factor project, primary screen (AID 1067).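 Note: measures binding of biotinylated aFGF2 protein to printed compounds on slides; z-score merges feature fluorescence and signal-to-noise across triplicate slides.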 Conditions: higher = more signal.
Test [4] is described as follows: small molecules captured by biotinylated probe aFGF10 – biochemical, small-molecule microarray, fluorescence 635/667, stem cell growth factor project, primary screen (AID 1071).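 Note: score merges 667 nm spot intensity and signal to noise from triplicate slides.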 Conditions: higher = more signal.
Test [5] concerns the target Neurogenic locus notch homolog protein 2 (Homo sapiens) (UniProt Q04721). Description: small molecules binding Notch2 protein – biochemical, small-molecule microarray, 635 nm fluorescence, stem cell growth factors, primary screen (AID 1073). Conditions: higher = more signal.
For test [6], the target named is Pro-neuregulin-1, membrane-bound isoform (Homo sapiens) (UniProt Q02297). The experiment in a line: small molecules binding neuregulin-1 protein – biochemical, small-molecule microarray, fluorescence 635/667, psychiatric disease protein project, primary screen (AID 1075).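 Note: score combines 667 nm spot fluorescence with signal to noise.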 The settings on record: NRG1 binding, 635 nm fluorescence, higher = more signal.
The test system of test [7] is Neuregulin-1 EGF-like domain. The experiment in a line: small molecules binding NRG1 EGF domain – biochemical, small-molecule microarray, 635 nm fluorescence, primary screen (AID 1081).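 Note: binding of the protein to compounds printed on small-molecule microarray slides.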 The settings on record: higher = more signal.
Test [8] in a line: FRG1 expression reporter modulators in myotubes – cell-based, C2C12 myotubes, firefly/Renilla luciferase, luminescence, FRG1 inhibition for FSHD, primary screen (AID 1084). Conditions: FRG1 promoter luciferase, higher = more signal, called active from +8 up or from −8 down.
A short description of test [9]: small molecules captured by biotinylated probe aFST – biochemical, small-molecule microarray, fluorescence 635/667, stem cell growth factor project, primary screen (AID 1086).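 Note: score merges 667 nm fluorescence with signal-to-noise of each printed compound spot.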 Conditions: higher = more signal.
The nature of test [10]: binders of probe aHhip on microarray, primary screen, stem cell growth factor project, biochemical, small-molecule microarray, fluorescence 635/667 (AID 1087).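 Note: score merges spot fluorescence at 667nm with spot signal to noise ratio.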 Conditions: higher = more signal.
In test [11] the test system is PRMT1 (protein arginine N-methyltransferase 1). Description: small molecules binding arginine methyltransferase PRMT1 – biochemical, small-molecule microarray, 635 nm fluorescence, primary screen (AID 1088).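 Note: binding of Prmt1 protein to compounds spotted on small-molecule microarray slides.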 The settings on record: higher = more signal.
Test [12] in a line: growth effects on S. cerevisiae YJM789 – YJM789 clinical isolate, OD600, 24 h, basal, primary screen (AID 1089).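 Note: growth of clinical yeast isolate S. cerevisiae YJM 789 seeded 1000 cells per well; test concentration not given here.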 The settings on record: higher = more signal, called active from +8 up or from −8 down.
Test [13] can be described thus: S. pombe growth modifiers, basal conditions – strain 972, OD600, 24 h, no modulator, primary screen (AID 1090).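 Note: basal condition with compound alone and no growth modifier present; test concentration not given here.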 The settings on record: S. pombe 972 growth, higher = more signal, called active from +8 up or from −8 down.
The nature of test [14]: budding yeast growth modifiers under rapamycin – strain BY4716, OD600, 96 h, primary screen (AID 1091). Note: test concentration not given here. Conditions: S. cerevisiae BY4716 + rapamycin, higher = more signal, called active from +8 up or from −8 down.
Test [15] deals with Torsin-1A-interacting protein 2 (Homo sapiens) (UniProt Q8NFQ8). Description: small molecules binding lysate-expressed LULL1 – cell lysate, human LULL1 lysate, 635/667 nm fluorescence, primary screen (AID 1092).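 Note: probe is lysate of COS7 cells overexpressing human LULL1; score merges per-feature 667 nm fluorescence with signal-to-noise.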 Conditions: small-molecule microarray, hLULL1 lysate binding, 635 nm fluorescence; higher = more signal.
A short description of test [16]: optical density change of DRC41 E. coli – strain DRC41, OD650, 24 h, E. coli filamentation project, primary screen (AID 1093).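 Note: MC1000 strain lacking acrAB efflux and sulA so SOS filamentation is blocked; test concentration not given here.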 The settings on record: E. coli DRC41 growth, higher = more signal, called active from +8 up or from −8 down.
Test [17] can be described thus: probe aLefty2 binding to arrayed compounds – biochemical, biotinylated probe, 635/667 nm fluorescence, primary screen (AID 1094).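 Note: score merges spot fluorescence near 667 nm with spot signal-to-noise ratio.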 Conditions: small-molecule microarray, higher = more signal.
Test [18] has as its system Noggin (protein binding on small-molecule microarray). The experiment in a line: small molecules binding Noggin protein – biochemical, 635/667 nm fluorescence, primary screen (AID 1095).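 Note: score merges 667 nm feature fluorescence with signal to noise over triplicate slides.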 The settings on record: 635 nm fluorescence, higher = more signal.
For test [19], the target named is Neurogenic locus notch homolog protein 3 (Homo sapiens) (UniProt Q9UM47). Description: small molecules binding NOTCH3 protein – biochemical, 635/667 nm fluorescence, primary screen (AID 1096). The settings on record: small-molecule microarray, 635 nm fluorescence, higher = more signal.
Test [20] can be described thus: probe aEGFR binding to arrayed compounds – biochemical, biotinylated probe, 635/667 nm fluorescence, primary screen (AID 1097).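 Note: probe is a biotinylated anti-EGFR antibody binding compounds printed on slides; score combines fluorescence near 667 nm and signal to noise of each spot.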 The settings on record: small-molecule microarray, higher = more signal.

Sequence of Pro-neuregulin-1, membrane-bound isoform (Homo sapiens) (Q02297 whole entry, looked up, the tested form may be a part, canonical isoform): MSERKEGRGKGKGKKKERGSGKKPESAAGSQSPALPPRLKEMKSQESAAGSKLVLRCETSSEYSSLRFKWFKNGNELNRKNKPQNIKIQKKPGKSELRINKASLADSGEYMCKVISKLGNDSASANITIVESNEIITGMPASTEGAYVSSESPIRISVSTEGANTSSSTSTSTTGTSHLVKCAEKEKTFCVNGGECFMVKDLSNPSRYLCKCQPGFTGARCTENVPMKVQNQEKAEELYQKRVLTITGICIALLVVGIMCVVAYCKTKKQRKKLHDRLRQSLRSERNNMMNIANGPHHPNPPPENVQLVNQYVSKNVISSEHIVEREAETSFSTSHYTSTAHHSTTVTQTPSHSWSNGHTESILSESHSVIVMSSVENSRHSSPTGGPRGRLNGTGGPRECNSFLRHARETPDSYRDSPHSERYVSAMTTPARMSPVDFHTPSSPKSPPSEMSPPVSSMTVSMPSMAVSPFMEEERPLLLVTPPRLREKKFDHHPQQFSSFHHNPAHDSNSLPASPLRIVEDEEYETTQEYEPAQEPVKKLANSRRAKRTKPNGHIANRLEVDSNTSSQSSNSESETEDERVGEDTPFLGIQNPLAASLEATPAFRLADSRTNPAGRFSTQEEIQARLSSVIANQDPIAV
Sequence of Neurogenic locus notch homolog protein 3 (Homo sapiens) (Q9UM47 whole entry, looked up): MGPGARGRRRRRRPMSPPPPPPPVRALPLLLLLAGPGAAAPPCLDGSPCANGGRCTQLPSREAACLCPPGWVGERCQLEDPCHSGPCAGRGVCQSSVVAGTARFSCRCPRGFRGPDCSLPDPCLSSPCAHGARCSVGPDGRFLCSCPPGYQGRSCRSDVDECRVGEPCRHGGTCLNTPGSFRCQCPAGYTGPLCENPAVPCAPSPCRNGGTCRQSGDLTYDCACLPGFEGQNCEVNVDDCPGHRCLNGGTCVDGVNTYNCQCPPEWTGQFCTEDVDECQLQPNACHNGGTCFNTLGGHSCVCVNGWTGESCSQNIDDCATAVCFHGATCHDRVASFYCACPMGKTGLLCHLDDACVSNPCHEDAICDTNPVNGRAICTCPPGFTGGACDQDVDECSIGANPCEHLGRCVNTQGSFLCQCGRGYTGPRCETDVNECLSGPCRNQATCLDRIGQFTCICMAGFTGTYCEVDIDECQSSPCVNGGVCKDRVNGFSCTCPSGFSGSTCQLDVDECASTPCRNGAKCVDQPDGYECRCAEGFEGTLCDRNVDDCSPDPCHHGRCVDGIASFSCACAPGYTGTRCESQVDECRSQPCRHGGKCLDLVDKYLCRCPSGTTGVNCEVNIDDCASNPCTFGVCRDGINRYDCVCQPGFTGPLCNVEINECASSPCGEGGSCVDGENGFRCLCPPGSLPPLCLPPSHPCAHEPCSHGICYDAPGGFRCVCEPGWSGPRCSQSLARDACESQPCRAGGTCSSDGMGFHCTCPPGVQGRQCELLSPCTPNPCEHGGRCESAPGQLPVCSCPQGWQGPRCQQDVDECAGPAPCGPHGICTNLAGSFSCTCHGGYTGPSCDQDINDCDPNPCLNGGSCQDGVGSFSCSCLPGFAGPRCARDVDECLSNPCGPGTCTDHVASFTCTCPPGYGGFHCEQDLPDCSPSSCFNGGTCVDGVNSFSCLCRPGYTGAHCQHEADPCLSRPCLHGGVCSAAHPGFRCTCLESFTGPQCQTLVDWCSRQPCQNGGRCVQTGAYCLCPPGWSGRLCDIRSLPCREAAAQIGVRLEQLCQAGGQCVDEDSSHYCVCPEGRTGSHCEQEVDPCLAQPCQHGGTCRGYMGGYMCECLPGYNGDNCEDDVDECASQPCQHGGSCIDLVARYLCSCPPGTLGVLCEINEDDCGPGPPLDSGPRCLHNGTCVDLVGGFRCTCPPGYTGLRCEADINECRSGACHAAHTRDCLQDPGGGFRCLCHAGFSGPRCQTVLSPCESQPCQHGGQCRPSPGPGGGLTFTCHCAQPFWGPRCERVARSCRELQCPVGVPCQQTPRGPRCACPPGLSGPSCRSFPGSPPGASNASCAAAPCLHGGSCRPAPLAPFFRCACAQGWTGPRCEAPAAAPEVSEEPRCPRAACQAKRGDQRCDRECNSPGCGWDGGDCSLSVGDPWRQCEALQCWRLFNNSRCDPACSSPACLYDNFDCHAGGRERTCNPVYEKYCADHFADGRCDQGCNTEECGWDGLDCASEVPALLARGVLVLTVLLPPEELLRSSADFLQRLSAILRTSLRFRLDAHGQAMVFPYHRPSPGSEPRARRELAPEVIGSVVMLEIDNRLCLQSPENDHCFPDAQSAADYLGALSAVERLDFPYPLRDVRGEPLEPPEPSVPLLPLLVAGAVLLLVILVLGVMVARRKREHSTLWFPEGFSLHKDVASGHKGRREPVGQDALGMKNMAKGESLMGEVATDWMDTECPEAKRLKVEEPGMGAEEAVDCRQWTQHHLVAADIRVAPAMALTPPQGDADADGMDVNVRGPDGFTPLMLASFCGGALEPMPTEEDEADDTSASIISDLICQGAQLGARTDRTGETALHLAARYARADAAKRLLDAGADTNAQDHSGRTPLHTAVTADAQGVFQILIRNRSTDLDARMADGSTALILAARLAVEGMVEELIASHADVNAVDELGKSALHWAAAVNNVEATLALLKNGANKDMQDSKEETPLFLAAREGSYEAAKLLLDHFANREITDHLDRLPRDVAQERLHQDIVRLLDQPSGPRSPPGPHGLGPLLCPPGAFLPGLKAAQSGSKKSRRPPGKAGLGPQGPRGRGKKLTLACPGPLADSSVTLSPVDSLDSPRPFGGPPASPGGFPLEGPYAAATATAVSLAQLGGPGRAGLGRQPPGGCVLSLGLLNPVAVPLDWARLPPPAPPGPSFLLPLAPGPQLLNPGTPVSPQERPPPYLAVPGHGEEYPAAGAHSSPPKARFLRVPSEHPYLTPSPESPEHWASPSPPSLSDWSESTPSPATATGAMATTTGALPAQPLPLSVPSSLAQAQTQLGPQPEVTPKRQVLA
Sequence of Torsin-1A-interacting protein 2 (Homo sapiens) (Q8NFQ8 whole entry, looked up): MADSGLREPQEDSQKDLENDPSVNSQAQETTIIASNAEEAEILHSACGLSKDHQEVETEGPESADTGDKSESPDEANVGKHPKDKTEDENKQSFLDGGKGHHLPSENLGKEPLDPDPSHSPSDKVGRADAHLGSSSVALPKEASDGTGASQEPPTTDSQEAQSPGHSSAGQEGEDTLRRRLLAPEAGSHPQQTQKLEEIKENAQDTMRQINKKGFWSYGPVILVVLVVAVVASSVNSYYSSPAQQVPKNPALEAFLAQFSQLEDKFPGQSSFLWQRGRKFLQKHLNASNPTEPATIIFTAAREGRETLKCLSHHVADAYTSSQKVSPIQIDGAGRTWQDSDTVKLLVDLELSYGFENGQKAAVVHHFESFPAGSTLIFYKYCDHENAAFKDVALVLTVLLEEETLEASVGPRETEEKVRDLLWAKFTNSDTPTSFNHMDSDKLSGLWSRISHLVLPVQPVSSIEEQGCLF

On to `CC(C)CNC(=O)[C@@]1(C)c2ccccc2C(=O)N(Cc2cc(F)cc(C(F)(F)F)c2)[C@H]1c1ccc(CO)cc1`, for which the composite z-score in [1] was -0.182; in test [2] it was -0.188; in [3] it was -0.0422; in [4], 0.325; in [5], -0.102; in test [6] it was 0.669. The composite z-score in test [7] is 1.11; in test [9], 0.0289; in test [10], 0.0722; in [11], 1.56; in [15] it was 2.6; in [17], -0.0172. Besides, the composite z-score in test [18] is 0.602; in test [19], 0.616; in test [20] it was -0.165. In addition, the z-score is -1.48 (inactive) in test [8]; -1.08 (inactive) in test [12]; -0.428 (inactive) in test [13]; -0.629 (inactive) in [14]; 0.149 (inactive) in test [16].

In the case of `C=C(CC1([C@@H](NP(=O)(c2ccccc2)c2ccccc2)[C@H]2C[C@@H]2CCN(C(=O)OCC)S(=O)(=O)c2ccc(C)cc2)CC1)c1ccccc1`, the composite z-score in [1] is 0.0862; in [2], -0.163; in test [3], 0.226; in [4], 0.821; in test [5], 1.67; in test [6] it was 1.38. Besides, the composite z-score was 1.12 in test [7]; 1.5 in test [9]; 0.128 in test [10]; -0.362 in [11]; 2.98 in [15]; 0.502 in [17]. Besides, the figures for the composite z-score in test [18], in [19] and in [20] were 0.229, 1.02 and 0.104, respectively. The z-score in [8] is 0.894 (inactive); in test [12], 0.585 (inactive); in [13] it was 0.722 (inactive); in [14], 3.51 (inactive); in test [16], -0.926 (inactive).

Consider `COCCOC(=O)N1C(=O)[C@@]2(c3cc(C#CCCO)ccc31)[C@H](c1ccccc1OCCO)N1[C@H](c3ccccc3)[C@H](c3ccccc3)OC(=O)[C@H]1[C@@H]2C(=O)N1CCc2cc(OC)c(OC)cc2C1`, for which the composite z-score turned out to be 0.071 in test [1]; 0.827 in test [2]; 0.022 in [3]; 1.04 in test [4]; 1.04 in test [5]; 1.21 in [6]. Also, the composite z-score in test [7] was 1.17; in test [9], 0.505; in [10] it was 0.0373; in test [11], 1.54; in test [15] it was 2.93; in [17], -0.0616. For the same molecule, the figures for the composite z-score in test [18], in test [19] and in test [20] were 1.26, 1.12 and 0.0384, respectively. The z-score in [8] is -1.4 (inactive); in [12] it was 1.88 (inactive); in test [13], 0.763 (inactive); in [14], 3 (inactive); in test [16] it was 1.26 (inactive).

As for `CC(C)C[C@H]1NC(=O)[C@H](Cc2ccccc2)NC(=O)[C@@]23C(=O)N[C@@H](Cc4ccccc4)C2[C@H](C)[C@@]2(C)O[C@H]2C3/C=C/C/C=C\CNC1=O` (stereo not given in full), the composite z-score is -0.263 in test [1]; 0.919 in test [2]; -0.116 in [3]; 0.461 in test [4]; 0.777 in test [5]; 1.03 in test [6]. Moreover, the composite z-score in [7] was 1.05; in test [9], 0.089; in test [10], 0.0626; in test [11], 1.21; in test [15] it was 1.46; in [17] it was -0.123. Besides, the composite z-score in test [18] is 0.426; in test [19], 0.852; in [20], -0.0968. Besides, the z-score in [8] was 2.48 (inactive); in test [12], -1.12 (inactive); in test [13] it was -0.667 (inactive); in test [14] it was -0.302 (inactive); in test [16], -1.03 (inactive).

Regarding `[N-]=[N+]=NCc1ccccc1C[C@]1(C(=O)O)COC(c2ccc(OCCCO)cc2)=N1`, the composite z-score in [1] is 0.895; in [2] it was -0.167; in test [3] it was -0.0213; in test [4] it was -0.461; in test [5] it was -0.664; in [6] it was 1.57. Moreover, the composite z-score is 0.0238 in [7]; 0.0273 in [9]; 0.2 in test [10]; -0.486 in test [11]; -0.0986 in test [15]; -0.0252 in [17]. Moreover, the composite z-score in test [18] was -0.389; in [19] it was -0.614; in test [20] it was -0.0702. Further, the z-score in test [8] is 0.277 (inactive); in test [12] it was 0.493 (inactive); in [13], 0.612 (inactive); in test [14], -0.0738 (inactive); in test [16], 0.398 (inactive).
